Data: PubChem BioAssay (NCI)
Compounds without any hit were thinned out: in the full panel of roughly 83,000, 20% have a hit.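 Testing used 96-well plates and a 48-hour single-concentration exposure. Example: -40 means 40% of the starting cells died.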 Values without a mark were called inactive. The source made the active and inactive calls. Rule for the calls: active = growth percent below 10; inactive = the rest.

Columns and labels:
Experiment in all cases: NCI-60 one-dose screen, 48 h (100 = growth as untreated, 0 = no growth, -100 = all killed)
Settings in all cases: 10 µM unless noted
[1] = test system: NCI-H23 lung
[2] = test system: NCI-H226 lung
[3] = test system: NCI-H322M lung
[4] = test system: HOP-62 NSCLC
[5] = test system: NCI-H460 lung
[6] = test system: HOP-92 NSCLC
[7] = test system: NCI-H522 lung
[8] = test system: A549/ATCC NSCLC
[9] = test system: 786-0 renal
[10] = test system: COLO 205 colon
[11] = test system: DU-145 prostate
[12] = test system: K-562 leukemia
[13] = test system: MALME-3M melanoma
[14] = test system: MDA-MB-231 breast
[15] = test system: RXF 393 renal
[16] = test system: SF-268 CNS
[17] = test system: SF-295 CNS
[18] = test system: SF-539 CNS
[19] = test system: UACC-257 melanoma
[20] = test system: M14 melanoma

Structure (SMILES)	growth [1]	growth [2]	growth [3]	growth [4]	growth [5]	growth [6]	growth [7]	growth [8]	growth [9]	growth [10]	growth [11]	growth [12]	growth [13]	growth [14]	growth [15]	growth [16]	growth [17]	growth [18]	growth [19]	growth [20]
Cc1nc([P+](c2ccccc2)(c2ccccc2)c2ccccc2)c(Sc2sc(-c3ccccc3)nc2[P+](c2ccccc2)(c2ccccc2)c2ccccc2)o1	3.75% (active)	47.6%	28.2%	9.57% (active)	3.38% (active)	-18.9% (active)	3.53% (active)	11.5%	20.2%	-43.4% (active)	19.7%	9.67% (active)	6.38% (active)	14.2%	26.7%	18.2%	1.87% (active)	22.3%	8.5% (active)	15.5%
CCN1CCN(c2nc(C)cc(N(CCCNc3ccnc4cc(Cl)ccc34)Cc3ccco3)n2)CC1	62.2%	86.4%	63.5%	52.1%	39.9%	65.3%	71.6%	50.4%	64.8%	-21.2% (active)	55.5%	8.16% (active)	-6.8% (active)	11.6%	48.5%	55.7%	51%	-63.5% (active)	-2.43% (active)	-76% (active)
CC(c1ccccc1)N1C(=O)C(C2SC(=S)N(C(C)c3ccccc3)C2=O)SC1=S (stereo not given)	96.1%	99.9%	93.1%	97.5%	82.5%	83.7%	77.5%	82.3%	96.2%	85.7%	95.1%	57.9%	69.9%	73.4%	85.6%	92.2%	98.6%	50.6%	81.7%	69.8%
CC(=O)NC1=C(C#N)C(c2ccccc2Cl)c2c(ccc3ccccc23)O1 (stereo not given)	76.2%	83.5%	86.8%	59.2%	39.1%	72.5%	39.2%	67.1%	82.7%	79.5%	89.1%	19.4%	48.4%	66.6%	77.2%	68.5%	25.7%	58.4%	76.7%	31.1%
c1cnc2[nH]cc(-c3csc(-c4cn(CCCN5CCCCC5)c5ccccc45)n3)c2c1	79.7%	77%	83.8%	54.6%	10.1%	35.1%	79.2%	58.3%	56.3%	-74% (active)	67%	-45.4% (active)	-55% (active)	45%	52.3%	58.9%	88.8%	-48.5% (active)	92%	-77.8% (active)
c1cc(N2CCCC2)c2nc(-c3[nH]ncc3Nc3ncnc4[nH]ccc34)[nH]c2c1	-45.3% (active)	-40.4% (active)	-21.1% (active)	-13.6% (active)	-4.99% (active)	-1.33% (active)	-11.3% (active)	-7.17% (active)	-26.1% (active)	-65.9% (active)	-4.71% (active)	6.25% (active)	-41.4% (active)	-15.2% (active)	-75.9% (active)	-25.1% (active)	-34% (active)	-54.3% (active)	-12.8% (active)	-77.1% (active)
Cc1ccc(-c2ccc(/C=C(\C#N)c3nc(-c4ccco4)cs3)o2)cc1	95%	92.7%	90.2%	97.5%	99.3%	100%	96.4%	103%	106%	99.1%	108%	95%	109%	93%	136%	107%	96.6%	103%	113%	93.7%
CC(C)(C)c1ccc(OCCCCCCCN2CCNCC2)cc1	51.9%	70.3%	53.6%	54%	-14.9% (active)	33.3%	72.9%	44.9%	23.9%	-60.9% (active)	45.6%	0.406% (active)	-50.4% (active)	19.3%	28.2%	59.5%	17.3%	67.3%	48.2%	45.2%
Cc1cc2nc3c4cc(Cl)ccc4n(CCN(C)C)c3nc2cc1C	10.7%	10.4%	9.53% (active)	22.1%	1.36% (active)	25.8%	19.7%	3.82% (active)	14.3%	-49.6% (active)	15.3%	3.43% (active)	-45.5% (active)	7.77% (active)	-0.246% (active)	33.3%	11.4%	14.1%	38.7%	-45.7% (active)
Nc1c2c(nc3ccc(Cl)cc13)CC(c1ccccc1)CC2=O (stereo not given)	58.6%	85%	62.1%	53.9%	15.2%	84.6%	41.1%	56.7%	55.1%	39.3%	63.9%	18%	40.3%	66.8%	55.8%	64.1%	24.5%	38.5%	64%	13.9%
COc1cc(/C=C2\C(=O)N(CC(O)COc3cc(O)c4c(=O)cc(-c5ccccc5)oc4c3)c3ccccc32)cc(OC)c1O (stereo not given)	88.8%	99.7%	96.5%	87.9%	85%	82.4%	64.1%	95.4%	98%	113%	85.6%	71.4%	99.1%	84.6%	101%	80%	95.1%	88.1%	110%	88.7%
CN1CCN(CCOc2ccc(-c3cnc4c(-c5ccccc5F)cnn4c3)cc2)CC1	46.5%	105%	57.9%	64.7%	-63.3% (active)	2.22% (active)	66.8%	22.4%	-73.5% (active)	-79.3% (active)	60.9%	-50.3% (active)	7.94% (active)	29.2%	50%	63.9%	65%	51.3%	-7.9% (active)	-80.3% (active)
CC/C=C\C[C@H]1CC=C2C(=O)C=C[C@@H]2CC=CCCCC(=O)O[C@@H](CCCCC)CC=C2C(=O)C=C[C@@H]2CC=CCCCC(=O)O[C@@H](CCCCC)CC=C2C(=O)C=C[C@@H]2CC=CCCCC(=O)O[C@@H](CCCCC)CC=C2C(=O)C=C[C@@H]2CC=CCCCC(=O)O1	4.69% [7.9 µM] (active)	74.6% [7.9 µM]	85.7% [7.9 µM]	8.97% [7.9 µM] (active)	30.4% [7.9 µM]	7.82% [7.9 µM] (active)	-16.2% [7.9 µM] (active)	39% [7.9 µM]	23% [7.9 µM]	-26.7% [7.9 µM] (active)	20.4% [7.9 µM]	7.46% [7.9 µM] (active)	26.2% [7.9 µM]	-11.1% [7.9 µM] (active)	-4.76% [7.9 µM] (active)	12.5% [7.9 µM]	53.7% [7.9 µM]	1.99% [7.9 µM] (active)	54.4% [7.9 µM]	-3.08% [7.9 µM] (active)
CCCC1CCCCN1C(=O)OCC(C)C (stereo not given)	152%	105%	104%	118%	107%	113%	99.4%	104%	106%	99.7%	104%	103%	107%	109%	119%	96.1%	94.5%	100%	110%	109%
